Compound activity from PubChem BioAssay.
PKM2 inh: inhibitors of human pyruvate kinase M2; P14618; purified PKM2, ATP generation, Kinase-Glo luminescence; Potency, µM (series often up to 57.5 µM), most hits filed as inhibitors; 260,000 compounds, 0.058% hits; further: nearly all actives have a fitted effect of over 60% in size
Target sequence (P14618 whole entry, looked up): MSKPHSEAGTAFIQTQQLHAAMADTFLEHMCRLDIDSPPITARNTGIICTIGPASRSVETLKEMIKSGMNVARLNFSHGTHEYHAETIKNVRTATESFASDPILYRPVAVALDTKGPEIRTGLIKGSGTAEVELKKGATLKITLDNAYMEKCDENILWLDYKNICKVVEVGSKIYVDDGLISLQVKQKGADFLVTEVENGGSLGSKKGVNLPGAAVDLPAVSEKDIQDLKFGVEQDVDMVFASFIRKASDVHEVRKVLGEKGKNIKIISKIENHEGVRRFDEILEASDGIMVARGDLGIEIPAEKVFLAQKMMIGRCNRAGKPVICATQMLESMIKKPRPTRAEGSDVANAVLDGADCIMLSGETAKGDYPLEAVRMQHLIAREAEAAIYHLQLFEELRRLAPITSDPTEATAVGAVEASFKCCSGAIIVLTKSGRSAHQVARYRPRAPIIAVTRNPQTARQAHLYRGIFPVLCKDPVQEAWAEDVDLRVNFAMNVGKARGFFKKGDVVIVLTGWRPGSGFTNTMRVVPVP
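Coupled luciferase luminescence (Kinase-Glo) detects ATP generated from 0.1 mM ADP and 0.5 mM PEP in imidazole buffer pH 7.2 with KCl, MgCl2; 1 h at room temperature. Enzyme at intermediate activity; normalized to uninhibited and no-enzyme controls.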
PKM2 inh dose: dose-dependently blocks human pyruvate kinase M2 activity; shares compounds with PKM2 inh; purified hPK-M2, Kinase-Glo ATP luminescence, 1 h; Potency, µM (highest dose often 57.5 µM), actives largely listed as inhibitors; 55 compounds, 50% hits; AID 2263
PKM2 FLuc cs: counter-screen for pyruvate kinase M2 inhibitors: firefly luciferase inhibition. 55 compounds, 30% hits. Kinase-Glo firefly luciferase, luminescence, 8 min. shares compounds with PKM2 inh. Potency, µM (top dose mostly 57.5 µM), most hits filed as inhibitors
PKM2 inh LDH: blocks human pyruvate kinase M2 in LDH-coupled assay | Potency, µM (titrated, usually from 57.5 µM), actives largely listed as inhibitors | shares compounds with PKM2 inh | 55 tested, under 10 active | purified hPK-M2, LDH-coupled NADH fluorescence kinetic
Hits are given with their value; - = inactive; ? = inconclusive; . = no result shown. The full list was thinned out, with hits kept by preference. The call rests on the fitted dose curve; in most records, active means well fitted curve in the direction sought with a large enough effect; inconclusive means small, poorly fitted or top-dose-only effect, or another doubt; inactive means no such curve, though single readings can be large; an effect the other way counts as inactive or inconclusive.

SMILES	PKM2 inh	others
CC(=O)c1ccc(S(=O)(=O)N2CCN(C(=O)CSc3ccc(C)c(C)c3)CC2)cc1	-
CCOc1ccc(C(=O)O/N=C(\N)c2ccccn2)cc1	7.94µM	PKM2 inh dose=5.8µM;PKM2 FLuc cs=6.51µM;PKM2 inh LDH=-
COc1cc(C(=O)NCCCNc2ccc([N+](=O)[O-])cc2)cc(OC)c1OC	-
CCC12CC3CC(C1)CC(C(=O)NNC(N)=O)(C3)C2	-
COc1ccc(-c2nnn(CC(=O)N(CCN3CCOCC3)C(C(=O)NC3CCCC3)c3ccco3)n2)cc1 (stereo not given)	-
COc1ccc(-c2nc3cccc(C)n3c2Nc2ccc(C)cc2)cc1	.	PKM2 inh dose=-;PKM2 FLuc cs=-;PKM2 inh LDH=?
O=S(=O)(Nc1ccc2ccccc2n1)c1ccccc1Cl	-
COc1ccc(S(=O)(=O)c2ccc(OC)cc2)cc1	-
COc1ccc(C(=O)N=c2nc3ccccn3s2)cc1	7.94µM	PKM2 inh dose=13µM;PKM2 FLuc cs=5.17µM;PKM2 inh LDH=-
Cc1ccc(NC(=O)C2C3CCCC2C3c2ccccc2)cc1 (stereo not given)	-
CCn1ccnc1CN(C)Cc1cn(-c2cc(C)ccc2C)nc1-c1ccccc1	-
C/C(=N\Nc1ccc(S(N)(=O)=O)cc1[N+](=O)[O-])c1ccco1	-
COc1cccc(S(=O)(=O)N2CCN(C(=O)c3ccco3)CC2)c1	-
CC(=C\C(=O)O)/C(=C/c1ccc(C)o1)C(=O)O	-
Cn1c(Cl)cnc1C1CC(=O)c2cc(Cl)ccc2O1 (stereo not given)	-
Cc1cc(C)n2nc(SCc3cc(=O)oc4ccc5ccccc5c34)nc2n1	-
Cn1cccc1CC(=O)N/N=C/C=C/c1ccco1	-
Cc1ccc(Nc2c(-c3ccc(C)s3)nc3cccc(C)n23)cc1	.	PKM2 inh dose=?;PKM2 FLuc cs=-;PKM2 inh LDH=-
COc1ccc(-c2[nH]ncc2CNCCn2cccn2)c(F)c1	-
Cc1c2c(nc3nnnn13)CCCC2	-
CC(=O)Nc1ccc(C(=O)OCc2ccccc2Br)cc1	-
CCC(C)OC(=O)c1[nH]c2c(c1C)C(=O)CC(c1ccc(N(C)C)cc1)C2 (stereo not given)	-
CC(=O)Oc1ccc(C(=O)[C@H]2[C@H]3C(=O)N(c4ccc(C)cc4C)C(=O)[C@H]3[C@@H]3C=CC=NN32)cc1	-
CS(=O)(=O)c1ccc(C(=O)OCc2nnc(-c3ccccc3)o2)cc1[N+](=O)[O-]	-
COc1cccc(CNc2nc3ccccc3n2C(C)C)c1O	-
SMILES	PKM2 inh	others
Cc1[nH]c2ccccc2c1NC(=O)CN1CCN(C(=O)c2ccco2)CC1	-
CCCOc1ccc(OCCn2nc(C(=O)O)c3ccccc3c2=O)cc1	-
COc1ccc(NC(=O)CSc2n[nH]c(N)n2)c([N+](=O)[O-])c1	-
Cc1cccc(OCc2nnc(SCC(=O)Nc3cccc(C(=O)N4CCOCC4)c3)n2C)c1	-
Cc1ccc(-n2[nH]c(C)c(/C=N/c3ccccn3)c2=O)cc1	11.2µM	PKM2 inh dose=?;PKM2 FLuc cs=?;PKM2 inh LDH=-
CCCNC(=O)c1cc(S(=O)(=O)N2CCCCC2)c[nH]1	-
COC(=O)[C@@]1(Cc2ccc(F)cc2)[C@H]2c3cc(C(=O)N(C)C)n(CCc4ccc(O)c(O)c4)c3C[C@H]2CN1C(=O)c1ccccc1	-
COc1ccc(C(=O)Nc2ncc3c(n2)CC(c2ccco2)CC3=O)cc1 (stereo not given)	-
CC(=O)NC1=NN(C(C)=O)C(c2ccccn2)S1 (stereo not given)	-
COc1ccc(CCN2CC(C(=O)NCc3ccco3)CC2=O)cc1OC (stereo not given)	-
Cc1cc(C)cc(NC(=O)Nc2ccc(N3CCCCC3)cc2)c1	-
O=S(=O)(/N=C(/Nc1ccc(Cl)cc1Cl)c1ccccc1)c1cccs1	-
NC(=S)Cc1ccccc1Cl	-
COc1cccc(NC(=O)CN(C)CC(=O)Nc2ccc(Cl)cc2[N+](=O)[O-])c1	-
COc1ccc(S(=O)(=O)c2cnc3ccccc3n2)cc1	-
COc1ccc(-c2cn3ccccc3n2)cc1OC	8.91µM	PKM2 inh dose=?;PKM2 FLuc cs=?;PKM2 inh LDH=?
C=C1C(=O)C=C2CN(C(=O)c3ccccc3)[C@@](Cc3ccc(OC)cc3)(C(=O)OC)[C@@H]12	-
CCOC(=O)c1c(-c2ccccc2)csc1NC(=O)CSc1nnc(C)s1	-
Cc1ccccc1Nc1c(-c2ccccc2)nc2cccc(C)n12	.	PKM2 inh dose=-;PKM2 FLuc cs=-;PKM2 inh LDH=?
Cc1nc(NC(=O)CSc2nnnn2Cc2ccccc2)sc1C	-
CCOc1cc(NC(=O)c2cccs2)c(OCC)cc1NC(=O)CCC(=O)NCCN1CCOCC1	-
CCNC(=O)NC(=O)C(C)Sc1ncc(C(F)(F)F)cc1Cl (stereo not given)	-
O=C(Nc1ccccc1)C1=C(O)CC(c2ccc(Cl)cc2)N2CCN=C12 (stereo not given)	-
COc1ccc(CN=C2NN=C(c3ccccc3)CS2)cc1	-
COc1ccc(NC(=O)/C(Cl)=C(/Cl)S(=O)Cc2ccccc2Cl)cn1 (stereo not given)	-
SMILES	PKM2 inh	others
COc1ccc(-c2nc(-c3ccccn3)no2)cc1	3.55µM	PKM2 inh dose=5.8µM;PKM2 FLuc cs=3.26µM;PKM2 inh LDH=-
O=c1c(Cc2ccc(Cl)cc2)c(O)ccn1Cc1ccncc1	-
Cc1ccccc1-c1nc(-c2ccccn2)no1	8.91µM	PKM2 inh dose=11.6µM;PKM2 FLuc cs=5.17µM;PKM2 inh LDH=-
COc1ccccc1NC(=O)C12CCC(C)(C(=O)C1)C2(C)C (stereo not given)	-
N/C(=N\OC(=O)c1ccccc1)c1ccccn1	3.98µM	PKM2 inh dose=9.19µM;PKM2 FLuc cs=4.11µM;PKM2 inh LDH=-
Cc1cc(NC(=O)C2CCCCC2)ncc1NC(=O)c1ccccn1	-
COc1cc(C(=O)NCC(=O)N2CCN(S(=O)(=O)c3cc(C)ccc3C)CC2)cc(OC)c1OC	-
O=c1c2ccccc2sn1-c1cc(S(=O)(=O)N2CCOCC2)ccc1N1CCCC1	3.55µM	PKM2 inh dose=6.51µM;PKM2 FLuc cs=-;PKM2 inh LDH=?
O=C(c1cc(S(=O)(=O)N2CCOCC2)ccc1Cl)N1CCN(c2ccccn2)CC1	-
O=C(O)c1cc(N2CCOCC2)nc2ccccc12	-
O=C(Cn1nnc(-c2ccccc2Cl)n1)N1CCN(S(=O)(=O)c2ccc(Cl)cc2)CC1	-
